# Where “and” joins values, the source holds several entries; their conditions need not be identical. Equal values may be shown once. Among all 420,000 compounds or so, about 50,000 (12%) were called active. Roughly 26% stayed inconclusive and do not appear here. The full list was thinned out, with actives kept by preference. A number with no mark means an inactive call. The call rests on the fitted dose curve; in most records, active means well fitted inhibition curve with a large enough effect; inconclusive means small, poorly fitted or top-dose-only effect; inactive means flat fitted curve, though single readings scatter.
# Assay: qHTS for Inhibitors of human tyrosyl-DNA phosphodiesterase 1 (TDP1): qHTS in cells in presence of CPT; further: nearly all actives have a fitted effect of over 55% in size
# Details: chicken DT40 Tdp1-/-;hTDP1 cells + 20 nM CPT, ATP luminescence, 48 h; series mostly up to 46.2 µM; activity change, negative = growth inhibition: at the top concentration
# Summary of the method: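 Chicken DT40 Tdp1-/- cells stably complemented with human TDP1 were seeded at 400 cells/well in medium containing 20 nM camptothecin, exposed to pin-transferred compounds, and grown at 37 °C for at least 48 hr. Viability was read as ATP luminescence.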
# On the % scale 0 is the no-effect control and ±100 the full control effect; potency means the concentration at half of the fitted maximal effect.
SMILES,"activity change, negative = growth inhibition",Potency
CCCCCn1c(=O)c(C(=O)NCc2ccccc2)c(O)c2ccccc21,,4.61 µM (active)
CCC(=NCCCO)c1c(O)n(-c2ccc(OC)cc2)c(=O)[nH]c1=O,3.97%,
COC1=CC=C2[C@H]3Cc4ccc(OC)c5c4[C@@]2(CCN3C)C1O5 (some centres not stated),-2%,
CCN(CC)C(=O)c1ccc(NC(=O)c2cc(-n3cnnc3)ccc2Cl)cc1,-5.77%,
c1ccc2sc(C3CCCNC3)nc2c1 (configuration not stated),-7.24%,
O=C(N/N=C/c1ccc([N+](=O)[O-])o1)c1cc([N+](=O)[O-])cc([N+](=O)[O-])c1O,-39.1%,
N[C@@H](Cc1c[nH]c2ccccc12)c1nnc(SCc2c(F)cccc2Cl)o1,-13%,
COC(=O)C1=C(c2ccccc2)C[C@@H]2CC[C@H]1N2C(=O)N1CCCCC1,,5.8 µM (active)
CC(C(=O)Nc1ccc(Cl)cc1Cl)N1CC=C(c2ccccc2)CC1 (configuration not stated),-6.73%,
CSc1ccc(C(=O)C2CCCN(Cc3ccn[nH]3)C2)cc1 (configuration not stated),1.2%,
CC1CCC(N(C)C2CCN(C)CC2)CC1 (configuration not stated),-14.5%,
N[C@H](C(=O)O)c1cc(=O)[nH]o1,-1.29%,
Cc1ccc(N2C(=O)NC(=O)C(CCc3ccncc3)(Cc3cccc(Cl)c3Cl)C2=O)cc1 (configuration not stated),-5.48%,
CC1CCCCN1Cc1cccnc1 (configuration not stated),-3.72%,
CCCCC/C=C\C/C=C\C/C=C\CCCCCCC(=O)NCCO,0.621% [at 4.12 µM],
c1cncc(CNC2=NCCC2)c1,3.64%,
CN(C)C(=O)Oc1cc(=O)n2c3c(cccc13)CCC2,-1.55%,
CC12CCC3C(CCC4CC(=O)CCC43C)C1CC(=NO)C2=O (configuration not stated),-29.9%,
Cc1nc2ccccc2c(=O)n1-c1ccc(Cl)cc1Cl,,13 µM (active)

SMILES,"activity change, negative = growth inhibition",Potency
COC(=O)C1=C(c2ccc(Cl)c(C(F)(F)F)c2)C[C@@H]2CC[C@H]1N2C(=O)NC1CC1,,14.6 µM (active)
CCOc1ccc(CN(CCCl)CCCl)cc1C(=O)OC,,4.11 µM (active)
O=c1c2ccccc2nc(/C=C/c2ccc(F)cc2)n1-c1ccccc1O,,23.1 µM (active)
COc1ccccc1C(=O)N[C@@H]1c2ccccc2C2(CCN(Cc3nc(C(C)C)cs3)CC2)[C@H]1O,,2.06 µM (active)
C=C(C)C1(CCCC)C(=O)NC(=S)NC1=O,-0.259%,
O=C1NCN(c2ccccc2)C12CCN(C(c1cccs1)c1nnnn1C1CCCCC1)CC2 (configuration not stated),,16.4 µM (active)
COc1cc2c(cc1OC)[C@@H]1C(=O)c3ccc(O)c(CC=C(C)C)c3OC1CO2 (some centres not stated),2.99%,
C[C@]12CCC3C(CC[C@H]4C[C@@H](O)CC[C@]34C)C1CC[C@@H]2O (some centres not stated),-6.05%,
CCOCCCNC(=O)c1c(NC(=O)c2nc(SC)ncc2Cl)sc2c1CCCC2,,6.51 µM (active)
CC(C)Oc1cccc(C(=O)C2CCCN(C3CCOCC3)C2)c1 (configuration not stated),-16.9%,
O=[N+]([O-])c1cnc2ccc3ccccc3c2c1,6.91%,
c1cc2c(cc1[C@H]1OC[C@H]3[C@@H]1CO[C@@H]3c1ccc3c(c1)OCO3)OCO2,-10.6%,
O=c1[nH]c(=O)n(Cc2ccccc2)c(O)c1/C=N/Nc1c(F)c(F)c(F)c(F)c1F,-13.6%,
Cc1nc2nc(C)c(CCC(=O)N3CCC4(CC3)OCCO4)c(C)n2n1,-1.59%,
CC(C)c1ccc(OCC(=O)N2CCCN(C)CC2)cc1,-3.5%,
CC[C@]1(O)C(=O)OCc2c1cc1n(c2=O)Cc2cc3ccccc3nc2-1,,0.0168 µM (active)
OC[C@@H]1CN(Cc2ccncc2)C[C@H](n2cnc3c(N4CCN(c5ccccc5)CC4)ncnc32)O1,,2.06 µM (active)
CCC(=O)OC(Cc1ccccc1)(c1ccccc1)C(C)CN(C)C (configuration not stated),-3.39%,
c1ccc2c(c1)[I+]c1ccccc1-2,,33.5 nM (active) and 15.8 nM (active) and 79.4 nM (active)

SMILES,"activity change, negative = growth inhibition",Potency
O=C(N/N=C/c1c(O)n(C2CC2)c(=S)[nH]c1=O)c1ccccc1Cl,13.4%,
O=C1NC(=O)C(Cc2ccccc2)C(=O)N1,-5.53%,
COc1ccc2c(c1O)-c1cccc3c1[C@@H](C2)N(C)CC3,4.93%,
N#CC(C#N)=Cc1cc(O)c(O)c([N+](=O)[O-])c1,-3.8%,
O=C(/C=C/c1cccs1)c1cc(Cl)ccc1OC(=O)N1CCOCC1,,16.4 µM (active)
CN(C)CC1CCCCC1=O (configuration not stated),,5.8 µM (active)
Cn1cc(C(=O)OCC(=O)N2CCCC2)c2ccccc21,1.39%,
CC1CC=CCC12C(=O)NC(=S)NC2=O (configuration not stated),-9.4%,
CC(CC(C#N)(c1ccccc1)c1ccccc1)N1CCCCC1 (configuration not stated),14.4%,
O=C(Nc1cccc2ccccc12)N1CCC2(CC1)OCCO2,1.32%,
CN(Cc1cccc2ncccc12)C(=O)c1cnn(-c2nccc(-c3ccccc3F)n2)c1C1CC1,,5.17 µM (active)
OC(CNC1CCCCC1)c1ccccc1 (configuration not stated),-3.92%,
COc1cc(-n2c(=S)[nH]c3ccc(C)cc3c2=O)c(Cl)cc1Cl,,8.2 µM (active)
Cc1nc2ccc(N3CCN(C)CC3)cc2nc1C,25.9%,
CCOP(=O)(OCC)C(NC(=O)NC)C(N)=O (configuration not stated),1.31%,
COc1cc(OC)cc(C2(C#N)CCN(C)CC2)c1,-17.9%,
c1cc2c(c(NC3=NCCCS3)c1)CCCC2,-5.68%,
Cc1c(Oc2cc(NN3CCCCC3)c([N+](=O)[O-])cc2[N+](=O)[O-])cccc1[N+](=O)[O-],-26.6%,
CC(=O)c1c(O)c(C)c(O)c(Cc2c(O)c3c(c(C(=O)/C=C/c4ccccc4)c2O)OC(C)(C)C=C3)c1O,,29.9 µM (active)

# — PubChem BioAssay AID686979 (National Center for Advancing Translational Sciences (NCATS), 2013)
